Reference: PubChem BioAssay (NCI)
Where “and” joins values, the source holds several entries; their conditions need not be identical. Identical values can stand only once. The panel holds about 83,000 compounds, 20% with a hit somewhere; the sample as a whole holds those more often.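 Growth was measured after 48 h exposure to one concentration of compound in 96-well plates. Values under 10 count as active.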 Calls of active or inactive are those of the source.

How the values were obtained:
Experiment in all cases: NCI-60 one-dose screen, 48 h (100 = growth as untreated, 0 = no growth, -100 = all killed)
Conditions in all cases: 10 µM unless noted
[1] = tested on: HCT-15 colon
[2] = tested on: HT29 colon
[3] = tested on: SNB-75 CNS
[4] = tested on: SNB-19 CNS
[5] = tested on: U251 CNS
[6] = tested on: PC-3 prostate
[7] = tested on: SK-MEL-5 melanoma
[8] = tested on: UACC-62 melanoma
[9] = tested on: LOX IMVI melanoma
[10] = tested on: SK-MEL-28 melanoma

SMILES	growth [1]	growth [2]	growth [3]	growth [4]	growth [5]	growth [6]	growth [7]	growth [8]	growth [9]	growth [10]
O=C(/C=C/c1ccc(Cl)s1)c1ccc(Cl)s1	88.2% (inactive) and 90.7% (inactive)	74.5% (inactive) and 94% (inactive)	106% (inactive) and 102% (inactive)	94.6% (inactive) and 99.5% (inactive)	92.8% (inactive) and 93.3% (inactive)	92.6% (inactive) and 105% (inactive)	96% (inactive) and 96.6% (inactive)	94.7% (inactive) and 99.6% (inactive)	78.8% (inactive) and 87.8% (inactive)	103% (inactive) and 112% (inactive)
CCCCCCCCCCCCCCCC[N+](C)(C)CCN(Cc1ccc(OC)cc1)c1ncccn1	74.4% (inactive) and 94.5% (inactive)	-100% (active) and 18.2% (inactive)	51.9% (inactive) and 13% (inactive)	-48.7% (active) and 41.9% (inactive)	-82.5% (active) and 29.2% (inactive)	-78% (active) and 15.4% (inactive)	8.82% (active) and 39.8% (inactive)	-39.6% (active) and 19% (inactive)	-76.8% (active) and 23.8% (inactive)	33.3% (inactive) and 52.9% (inactive)
CCOC(=O)n1cc(-c2nonc2-c2cn(C)c3ccc(OC)cc23)c2cc(F)ccc21	69.2% (inactive)	71.1% (inactive)	70.2% (inactive)	76.1% (inactive)	83.1% (inactive)	65% (inactive)	92% (inactive)	52.6% (inactive)	72.2% (inactive)	99.6% (inactive)
CCOC(=O)CC1CSC(c2cccc(Cl)c2)=N1 (stereo not given)	106% (inactive)	102% (inactive)	106% (inactive)	106% (inactive)	102% (inactive)	103% (inactive)	100% (inactive)	101% (inactive)	95.7% (inactive)	110% (inactive)
N#CC(Cc1cccc2ccccc12)c1cc2ccccc2[nH]1 (stereo not given)	88% (inactive)	95.7% (inactive)	88.3% (inactive)	98.2% (inactive)	92.3% (inactive)	74.8% (inactive)	95.6% (inactive)	70% (inactive)	90.9% (inactive)	102% (inactive)
CC[C@H](C)[C@H](NC(=O)[C@H](CCCCN)NC(=O)[C@H](CCCCN)NC(=O)[C@@H](NC(=O)[C@@H](NC(=O)[C@@H](N)Cc1cnc[nH]1)[C@@H](C)CC)[C@@H](C)CC)C(=O)N[C@@H](CCCNC(=N)N)C(=O)N[C@H](C(=O)N[C@@H](Cc1c[nH]c2ccccc12)C(=O)N[C@@H](Cc1ccc(O)cc1)C(=O)N[C@@H](CCCNC(=N)N)C(=O)N[C@@H](CCCCN)C(=O)N[C@@H](C)C(=O)N[C@@H](Cc1c[nH]c2ccccc12)C(=O)N[C@@H](Cc1cnc[nH]1)C(=O)N[C@H](C(=O)N[C@@H](CC(C)C)C(=O)NCC(=O)N[C@@H](CCCCN)C(=O)N[C@H](C(N)=O)C(C)C)C(C)C)[C@@H](C)O	21.4% (inactive)	60.4% (inactive)	72.7% (inactive)	58.6% (inactive)	20.2% (inactive)	67.1% (inactive)	13.2% (inactive)	-56.3% (active)	70.5% (inactive)	18.9% (inactive)
N#CSc1c[nH]c2ccc(/C=C/C(=O)/C=C(/C=C/c3ccc4[nH]cc(SC#N)c4c3)OB(F)F)cc12	-73.7% (active)	-53.6% (active)	18% (inactive)	38.2% (inactive)	-27% (active)	-22.5% (active)	9.1% (active)	-43% (active)	-91.4% (active)	-1.41% (active)
N=C(N)SCc1c2ccccc2c(CSC(=N)N)c2ccccc12	93.9% (inactive)	65.9% (inactive)	89.5% (inactive)	111% (inactive)	61.1% (inactive)	61.8% (inactive)	68.9% (inactive)	72.9% (inactive)	55.7% (inactive)	99% (inactive)
Cc1ccc2c(c1)C(C)Cc1c(ncnc1-n1cnc3cc(C)ccc31)N2C (stereo not given)	12.3% (inactive)	-10.3% (active)	60.3% (inactive)	37.8% (inactive)	6.82% (active)	24.5% (inactive)	-24.2% (active)	30.6% (inactive)	25.7% (inactive)	53.1% (inactive)
Cc1ccc(-c2nc3nc(-c4ccc(F)cc4)nc(N4CCCNCC4)c3o2)cc1	-84.5% (active)	-81.6% (active)	-96% (active)	-94.4% (active)	-93.2% (active)	-85.2% (active)	-87.4% (active)	-82.3% (active)	-88.6% (active)	-93.8% (active)
c1ccc(-c2cc(-c3cc(-c4ccccc4)on3)no2)cc1	17.5% (inactive)	21.2% (inactive)	123% (inactive)	101% (inactive)	73.8% (inactive)	128% (inactive)	101% (inactive)	89.7% (inactive)	69.2% (inactive)	102% (inactive)
O=C1C(Nc2ccc(Cl)cc2)=C(I)C(=O)c2ncccc21	-40.4% (active)	43.1% (inactive)	19.4% (inactive)	69.3% (inactive)	30.3% (inactive)	37.1% (inactive)	-39.8% (active)	-7.27% (active)	-68.6% (active)	39% (inactive)
CN(C)CC1(C)Cc2ccsc2C1O (stereo not given)	108% (inactive) and 105% (inactive)	104% (inactive) and 99.1% (inactive)	110% (inactive) and 101% (inactive)	108% (inactive) and 106% (inactive)	112% (inactive) and 103% (inactive)	98.2% (inactive) and 100% (inactive)	110% (inactive) and 107% (inactive)	109% (inactive) and 112% (inactive)	97.3% (inactive) and 102% (inactive)	120% (inactive) and 126% (inactive)
CCOC(=O)c1c(-c2ccc(C)cc2)c(C#N)c(=O)n(-c2cccc(C(F)(F)F)c2)c1N	101% (inactive)	111% (inactive)	76.3% (inactive)	88.8% (inactive)	102% (inactive)	110% (inactive)	101% (inactive)	99% (inactive)	96.9% (inactive)	102% (inactive)
O=c1c2c([nH]c3ccccc13)CCCC2	94.8% (inactive) and 23.8% (inactive)	102% (inactive) and 2.59% (active)	33.5% (inactive)	102% (inactive) and 56.9% (inactive)	97.4% (inactive) and 24.3% (inactive)	85.3% (inactive) and 57.9% (inactive)	99.3% (inactive) and 37.5% (inactive)	89.6% (inactive) and 53.7% (inactive)	102% (inactive) and 37.3% (inactive)	106% (inactive) and 53.8% (inactive)
NC(N)=NC(N)=NCCCc1ccco1	106% (inactive)	94.4% (inactive)	111% (inactive)	103% (inactive)	101% (inactive)	103% (inactive)	101% (inactive)	113% (inactive)	97.1% (inactive)	98.8% (inactive)
CC(=O)c1c(C)nc(SCC(=O)Nc2ccc(Cl)cc2)n1-c1ccc(Cl)cc1	84.6% (inactive)	83% (inactive)	73.1% (inactive)	93.7% (inactive)	89.8% (inactive)	71.8% (inactive)	81.9% (inactive)	69.7% (inactive)	93.1% (inactive)	104% (inactive)
C[C@@H]1O[C@@H](O[C@H]2[C@@H](OC(=O)[C@]34CCC(C)(C)C[C@H]3C3=CC[C@@H]5[C@@]6(C)C[C@H](O)[C@H](O[C@@H]7O[C@H](CO)[C@@H](O)[C@H](O)[C@H]7O)[C@@](C)(CO)[C@@H]6CC[C@@]5(C)[C@]3(C)C[C@H]4O)OC[C@@H](O)[C@@H]2O)[C@H](O)[C@H](O[C@@H]2OC[C@@H](O)[C@H](O[C@@H]3OC[C@](O)(CO)[C@H]3O[C@@H]3OC[C@@H](O)[C@H](O)[C@H]3O)[C@H]2O)[C@H]1O[C@@H]1OC[C@](O)(CO)[C@H]1O	86.4% (inactive)	60.3% (inactive)	92.6% (inactive)	80.7% (inactive)	42% (inactive)	66% (inactive)	88.3% (inactive)	79.2% (inactive)	81.3% (inactive)	9.31% (active)
COc1ccc(-c2nn3c(-c4cc(F)c(Cl)cc4Cl)nnc3s2)cc1	42% (inactive)	5.17% (active)	7.7% (active)	40.6% (inactive)	35.6% (inactive)	42.8% (inactive)	20.1% (inactive)	44.4% (inactive)	42.1% (inactive)	36.7% (inactive)
C=C(C)[C@@H]1CC[C@]2(C(=O)O)CC[C@]3(C)[C@H](CC[C@@H]4[C@@]5(C)CCC(N)C(C)(C)[C@@H]5CC[C@]43C)[C@@H]12 (stereo not given in full)	29.4% (inactive)	-13.6% (active)	95.8% (inactive)	28.1% (inactive)	5.5% (active)	66.5% (inactive)	61% (inactive)	-51.7% (active)	-51.1% (active)	-70.2% (active)
COC1=CC(=O)C(OC)=C(O)C1=O	97.7% (inactive)	106% (inactive)	77% (inactive)	101% (inactive)	101% (inactive)	97.2% (inactive)	97.8% (inactive)	96.1% (inactive)	99.6% (inactive)	102% (inactive)
CCCCC#Cc1c(/C=C(\CCCC)SCC)n(C)c(=O)[nH]c1=O	89.8% (inactive)	92.6% (inactive)	90.1% (inactive)	107% (inactive)	117% (inactive)	94.1% (inactive)	99% (inactive)	90.4% (inactive)	96.6% (inactive)	118% (inactive)
